# In PubChem BioAssay (EPA / NIEHS):
# Values joined by “and” are separate entries in the source; they are usually repeats but may differ in a detail not shown here. Equal entries are not always repeated. More than one record can exist for a structure, and the calls need not agree. Active and inactive are the calls of the source. Rule for the calls: active = hit-call score of the fitted dose curve at least 0.9, where 1 is the maximum; inactive = score below 0.9.
# Read-out: Monokine induced gamma interferon (MIG), CXCL9 (gene 4283)
# Assay: BSK_SAg_MIG: BioMAP Diversity Plus: SAg Assay for Monokine induced gamma interferon (MIG) Biomarker Activity (AID 2283092)
# Details: primary human HUVEC with PBMC; actives raise or lower the signal
# Procedure: BSK_SAg is a cell-based, multiplexed-readout assay that uses umbilical vein endothelium and peripheral blood mononuclear cells, a human vascular primary cell co-culture, with measurements taken at 24 hours after chemical dosing in a 96-well plate.BSK_SAg_MIG is an assay component measured in the BSK_SAg assay. It measures MIG antibody related to regulation of gene expression using ELISA technology.Data from the assay component BSK_SAg_MIG was analyzed into 1 assay endpoint. This assay endpoint, BSK_SAg_MIG, was analyzed with bidirectional fitting relative to DMSO as the negative control and baseline of activity. Using a type of binding reporter, gain or loss-of-signal activity can be used to understand changes in the signaling as they relate to the gene CXCL9. Furthermore, this assay endpoint can be referred to as a primary readout, because this assay has produced multiple assay endpoints where this one serves a signaling function. To generalize the intended target to other relatable targets, this assay endpoint is annotated to the cytokine intended target family, where the subfamily is chemotactic factor.
# The levels of cell surface (or secreted, indicated by the prefix "s") biomarker endpoints were measured by ELISA. Overt cytotoxicity to cells in confluent adherent cultures (all systems other than the BT system) was assessed by measuring total protein levels using sulforhodamine B (SRB) staining in parallel cultures at the time of biomarker measurements, indicated as SRB endpoints. For proliferation assays for adherent cell types, individual cell types are cultured at sub-confluence and relative cell numbers quantified by SRB staining at time points optimized for each system (48 h: 3C and CASM3C systems; 72 h: BT and HDF3CGF systems; 96 h: SAg system). SRB was performed by staining cells with 0.1% SRB after fixation with 10% TCA and reading wells at 560 nm.Viability and proliferation of PBMC (T cells) was quantified by Alamar Blue reduction for the SAg and BT systems. For PBMC viability (referred to as PBMC Cytotoxicity within the assay endpoint names), cells were plated (75,000/well in a 96-well plate) and then chemical samples added for 1 h before addition of activators, SEB and TSST-1 (20 ng/mL final concentration each). Cells were incubated for 90 h. Then, Alamar Blue (20 uL/well) (Invitrogen, Cat DAL1100) was added for 6 h, and the plates were read with a fluorescence microplate reader at 546/580 nm (excitation/emission). For PBMC proliferation, cells were plated and activated as above but incubated for only 16 h prior to addition of Alamar Blue. Plates were read after 6 h.
SMILES,outcome,AC50
COC(=O)CCCCC(=O)OC,inactive,–
OC1CCCCC1,inactive,–
CCCCCCCCCCCCCC[N+](C)(C)C,–,7.11 µM (active)
CCCOc1sc(C(=O)N2CCC(c3cc(CN)ccc3F)CC2)c(C)c1Br,–,11.9 µM (active)
O=c1c(-c2ccc(O)cc2)coc2cc(O)ccc12,inactive,–
CCCCC(CC)COC(=O)CCCCC(=O)OCc1ccccc1 (stereo not given),inactive,–
CC(C)(C)CC(C)(C)c1ccc(O)c(-n2nc3ccccc3n2)c1,inactive,–
NCC(F)(F)C(F)(F)C(F)(F)C(F)(F)C(F)(F)C(F)(F)C(F)(F)F,inactive,–
CCN(CC)CCNc1ccc(CNC=O)c2sc3ccc(OC)cc3c(=O)c12,–,36.4 µM (active)
COCC(C)OCC(C)O (stereo not given),inactive,–
OC1CCC(C2CCCCC2)CC1 (stereo not given),inactive,–
O=C(O)c1ccccc1C(c1ccc(O)cc1)c1ccc(O)cc1,inactive,–
CC1=C(/C=C/C(C)=C/C=C/C(C)=C/C(=O)O)C(C)(C)CCC1,–,36.5 µM (active)
CN(C)C=O,inactive,–
CCCCCCCCOC(=O)CCCCCCCCC(=O)OCCCCCCCC,inactive,–
NC(=O)N(O)[C@@H]1C=C[C@H](Oc2cccc(Oc3ccc(F)cc3)c2)C1,inactive,–
CCCCCCCC(=O)O,inactive,–
OCCC(F)(F)C(F)(F)C(F)(F)C(F)(F)C(F)(F)C(F)(F)C(F)(F)C(F)(F)F,inactive,46.3 µM (active) and 43.8 µM (active)
O=C(OCCOCCOC(=O)c1ccccc1)c1ccccc1,inactive,–

SMILES,outcome,AC50
CC(C)(C)c1cccc(C(C)(C)C)c1O,inactive,–
CN1CCC[C@H]1c1cccnc1,inactive,–
C#C[C@]1(O)CC[C@H]2[C@@H]3CCC4=CC(=O)CC[C@@H]4[C@H]3CC[C@@]21C,inactive,–
N#C[C@@H]1CC(F)(F)CN1C(=O)CNC1CC2CCC(C1)N2c1ncccn1 (stereo not given in full),inactive,–
c1ccc2c(c1)ccc1ccccc12,inactive,–
COCC(C)O (stereo not given),inactive,–
CC#C[C@]1(O)CC[C@H]2[C@@H]3CCC4=CC(=O)CCC4=C3[C@@H](c3ccc(N(C)C)cc3)C[C@@]21C,–,35.5 µM (active)
FC(F)(I)C(F)(F)C(F)(F)C(F)(F)C(F)(F)C(F)(F)I,–,54.9 µM (active) [middle of 5 runs]
CCCCCCCCC(=O)O,inactive,–
CC(C)(C)c1cc(C(C)(C)C)c(O)c(C(C)(C)C)c1,inactive,–
CCc1nn(C2CCCCC2)c2cc(C3(C#N)CCC(C(=O)O)CC3)ccc12 (stereo not given),–,28 µM (active)
CC(C)CCCCCCOC(=O)CCCCC(=O)OCCCCCCC(C)C,inactive,–
CCCCOCCO,inactive,–
CN1CCN(c2ccccc2/C=C2\SCCN(c3ccc(Cl)c(Cl)c3)C2=O)CC1,inactive,–
CCC(=C(c1ccc(O)cc1)c1ccc(OCCN(C)C)cc1)c1ccccc1,–,13.2 µM (active)
Nc1cccc2c(N)cccc12,inactive,–
OCCC(F)(F)C(F)(F)C(F)(F)C(F)(F)C(F)(F)C(F)(F)F,inactive,53.2 µM (active)
NC(=O)N1C(=O)C(C(=O)c2cc(Cl)cs2)c2cc(F)c(Cl)cc21 (stereo not given),inactive,–
Cc1oc(-c2ccccc2)nc1CCOc1ccc(C[C@H](Nc2ccccc2C(=O)c2ccccc2)C(=O)O)cc1,–,38.9 µM (active)
